The record followed here is PubChem BioAssay (NCATS).

A short description of experiment [1]: qHTS for Inhibitors of the Functional Ribonucleoprotein Complex (vRNP) of Lassa (LASV) Arenavirus: LASV Primary Screen - GLuc reporter signal (AID 1347082; calls by dose curve; tested in HEK293 reporter line; also: % is scaled to controls: 0 for no effect and ±100 for the full control effect; nearly all actives have a fitted effect of over 60% in size).
The nature of experiment [2]: qHTS for Inhibitors of the Functional Ribonucleoprotein Complex (vRNP) of Lassa (LASV) Arenavirus: Viability assay - alamar blue signal for LASV Primary Screen (AID 1347083; calls by dose curve; tested in HEK293 reporter line; also: % is scaled to controls: 0 for no effect and ±100 for the full control effect; nearly all actives have a fitted effect of over 80% in size).
Experiment [3] in a line: qHTS for Inhibitors of the Functional Ribonucleoprotein Complex (vRNP) of Lymphocytic Choriomeningitis Arenaviruses (LCMV): Viability assay - alamar blue signal for LCMV Primary Screen (AID 1347085; calls by dose curve; tested in HEK293 reporter line; also: % is scaled to controls: 0 for no effect and ±100 for the full control effect; nearly all actives have a fitted effect of over 80% in size).
Experiment [4] deals with Nucleoprotein (Lymphocytic choriomeningitis virus (strain Armstrong)) (UniProt P09992). The experiment is described as follows: qHTS for Inhibitors of the Functional Ribonucleoprotein Complex (vRNP) of Lymphocytic Choriomeningitis Arenaviruses (LCMV): LCMV Primary Screen - GLuc reporter signal (AID 1347086). Also: % is scaled to controls: 0 for no effect and ±100 for the full control effect; nearly all actives have a fitted effect of over 70% in size.
Experiment [5] is described as follows: Primary qHTS for inhibitors of SARS-S pseudo-typed particle cell entry (AID 1479145). Also: nearly all actives have a fitted effect of over 45% in size. As to activity change, negative = inhibition: % is scaled to controls: 0 for no effect and ±100 for the full control effect.
Experiment [6] is described as follows: Primary qHTS for Huh7 cytotoxicity: counterscreen for inhibitors of MERS-S pseudotyped particle cell entry (AID 1479147). The following applies: outcome: dose series up to 57.1 µM unless noted.
The nature of experiment [7]: Primary qHTS for inhibitors of MERS-S pseudo-typed particle cell entry (AID 1479149). Also: nearly all actives have a fitted effect of over 60% in size. Also: potency is read from the fitted curve at half-maximal effect. As to activity change, negative = inhibition: % is scaled to controls: 0 for no effect and ±100 for the full control effect.
Experiment [8] in a line: Primary qHTS for Vero E6 cytotoxicity: counterscreen for inhibitors of SARS-S pseudo-typed particle cell entry (AID 1479150). The settings on record: outcome: dose series up to 57.1 µM unless noted.
Experiment [9] in a line: Confirmatory qHTS to identify inhibitors of SARS-CoV-2 cell entry (AID 1645844). Also: potency is read from the fitted curve at half-maximal effect; nearly all actives have a fitted effect of over 45% in size. The essentials: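 HEK293-ACE2 cells were pretreated 1 h with compound, then infected with MLV-based pseudoparticles bearing C-terminally truncated Wuhan-Hu-1 spike for 48 h at 37C; luciferase luminescence normalized to spike PP and bald PP wells.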
Experiment [10] in a line: Primary qHTS to identify inhibitors of SARS-CoV-2 cell entry (AID 1645846). Also: nearly all actives have a fitted effect of over 45% in size. The following applies: activity change, negative = inhibition: at 57.1 µM (top of the series) unless noted. Put shortly: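 HEK293-ACE2 (Expi293F, stable hACE2), 1500 cells/well, o/n 37C; cpd 23 nL pin, 1 h; MLV-PP w/ SARS-CoV-2-S (Wuhan-Hu-1, Δ19 C-term); 48 h 37C; Bright-Glo luminescence; normalized vs S-PP and bald PP.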

Experiment [11] in a line: Cytotoxicity counterscreen for inhibitors of SARS-CoV-2 cell entry (AID 1645845). Also: nearly all actives have a fitted effect of over 50% in size. The essentials: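 HEK293-ACE2 cells (Expi293F stably expressing human ACE2) seeded overnight, then compound for 1 h plus 48 h at 37C. Viability as ATP content by luminescence; normalized to wells with cells and media-only wells.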
Experiment [12] has as its target Cytochrome P450 3A4 (Homo sapiens) (UniProt P08684). Nature of the experiment: qHTS Assay for Activators of Cytochrome P450 3A4 (AID 885; active = well fitted curve in the direction sought with a large enough effect; an effect the other way counts as inactive or inconclusive; also: nearly all actives have a fitted effect of over 65% in size). The essentials:
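Steps: enzyme/substrate mix dispensed; compound added, 10 min RT; NADPH regeneration solution added, 60 min RT; luciferin detection buffer stops reaction; 20 min later luminescence measured.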

For experiment [13], the target named is Alpha-galactosidase (Coffea arabica) (UniProt Q42656). Nature of the experiment: Counterscreen for Glucocerebrosidase Inhibitors: qHTS Assay for Coffee Bean alpha-Galactosidase at pH 4.5 (AID 957; active = well fitted curve in the direction sought with a large enough effect; an effect the other way counts as inactive or inconclusive;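 also: plate controls were enzyme alone for no effect and no enzyme for full effect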). Put shortly:
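Coffee bean enzyme (2 nM) with 80 uM 4-methylumbelliferyl alpha-D-galactopyranoside in 50 mM citric acid, 0.005% Tween-20, pH 4.5, 20 min at room temperature; compounds 0.7 nM–77 uM. Stopped at pH 10, fluorescence 365/440 nm; AC50 from Hill fits.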

The target is the same in experiment [14]. The experiment is described as follows: Counterscreen for Glucocerebrosidase Inhibitors: qHTS Assay for Coffee Bean alpha-Galactosidase at pH 5.9 (AID 998; active = well fitted curve in the direction sought with a large enough effect; an effect the other way counts as inactive or inconclusive;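 also: plate controls were uninhibited enzyme for no effect and no-enzyme basal signal for full effect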). Put shortly: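 Green coffee bean enzyme (2 nM) with 4-methylumbelliferyl alpha-D-galactopyranoside (80 uM) in 50 mM citric acid, 0.005% Tween-20, pH 5.9, 20 min at room temperature; compounds 0.7 nM–77 uM. Stopped at pH 10, fluorescence Ex365/Em440; Hill-fit AC50.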

A short description of experiment [15]: Validation screen for inhibitors of Lassa infection (AID 463096). Also: % is scaled to controls: 0 for no effect and ±100 for the full control effect.
In experiment [16] the target is Nuclear receptor subfamily 1 group I member 3 (Homo sapiens) (UniProt Q14994). The experiment is described as follows: Primary qHTS for antagonist of constitutive androstane receptor (CAR) against the NCATS DSHEA and TCM libraries (AID 1794836; active = well fitted curve in the direction sought with a large enough effect; an effect the other way counts as inactive or inconclusive;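 also: HepG2 cells stably expressing hCAR with CYP2B6 luciferase reporter stimulated by CITCO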). The essentials: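 HepG2-CYP2B6-hCAR cells, attached 5 h, given compounds plus CITCO agonist […], incubated 24 h at 37 C. Luciferase luminescence read, multiplexed with CellTiter-Fluor viability (Ex/Em 405/540 nm).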

Experiment [17] in a line: KB-8-5-11 P-gp reporter qHTS against the NCATS DSHEA and TCM libraries (AID 1919977; active = well fitted curve in the direction sought with a large enough effect; an effect the other way counts as inactive or inconclusive; also: 0% is about no effect). The essentials:
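CellTiter-Glo luminescence after ~72 h exposure at 37C gave viability of KB-8-5-11 cells, the P-gp-overexpressing subline. Substances were titrated; colchicine was omitted from assay medium.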

Experiment [18] is described as follows: Inducers of the Endoplasmic Reticulum Stress Response (ERSR) in human glioma: Validation (AID 504836; active = well fitted curve in the direction sought with a large enough effect; an effect the other way counts as inactive or inconclusive; also: 0% is about no effect). The essentials: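 Stably transfected U87-MG glioma cells carrying a GRP78-based luciferase sensor; 16 h compound incubation. Luminescence end-point read 10 min after Bright-Glo addition at room temperature.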
For experiment [19], the target named is Bile acid receptor (Homo sapiens) (UniProt Q96RI1). The experiment is described as follows: qHTS assay for small molecule agonists of farnesoid X receptor signaling (AID 588527).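 Also: 0% = vehicle basal and 100% = reference agonist.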 The following applies: HEK293T FXR-UAS-bla, beta-lactamase ratio, 16 h; activation: stronger effect = higher value. Put shortly:
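Read-out: beta-lactamase reporter fluorescence with CCF4 substrate in GeneBLAzer FXR-UAS-bla HEK293T cells, after 16 h compound exposure at 37 C. Response scaled between DMSO basal (0%) and chenodeoxycholic acid at 100 uM (100%).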

Experiment [20] can be described thus: qHTS for inhibitors of Rabies Virus screened against the NCATS CANVASS Library (AID 1347402). Also: 0% is about no effect.

Molecules are shown by their SMILES. “And” between values parts separate entries of the source, which are not always exact repeats. Equal values may be shown once. Results filed as inconclusive are left out. The source made the active and inactive calls. Unless noted, calls follow the shape of the full dose curve.

Sequence of Nucleoprotein (Lymphocytic choriomeningitis virus (strain Armstrong)) (P09992 whole entry, looked up): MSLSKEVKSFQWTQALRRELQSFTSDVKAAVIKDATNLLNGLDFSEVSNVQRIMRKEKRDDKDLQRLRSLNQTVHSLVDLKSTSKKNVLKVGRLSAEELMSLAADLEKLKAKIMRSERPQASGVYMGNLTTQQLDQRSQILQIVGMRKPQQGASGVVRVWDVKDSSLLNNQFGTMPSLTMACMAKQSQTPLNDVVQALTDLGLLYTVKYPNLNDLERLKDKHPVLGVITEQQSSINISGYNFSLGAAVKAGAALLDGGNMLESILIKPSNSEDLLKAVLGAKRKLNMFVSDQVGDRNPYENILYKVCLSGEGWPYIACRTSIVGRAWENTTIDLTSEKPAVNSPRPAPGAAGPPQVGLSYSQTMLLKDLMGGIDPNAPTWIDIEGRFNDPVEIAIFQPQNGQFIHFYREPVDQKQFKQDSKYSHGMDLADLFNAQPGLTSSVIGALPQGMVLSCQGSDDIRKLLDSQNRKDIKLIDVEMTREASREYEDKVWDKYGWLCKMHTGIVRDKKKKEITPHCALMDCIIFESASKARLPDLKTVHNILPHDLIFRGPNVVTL
Sequence of Alpha-galactosidase (Coffea arabica) (Q42656 whole entry, looked up): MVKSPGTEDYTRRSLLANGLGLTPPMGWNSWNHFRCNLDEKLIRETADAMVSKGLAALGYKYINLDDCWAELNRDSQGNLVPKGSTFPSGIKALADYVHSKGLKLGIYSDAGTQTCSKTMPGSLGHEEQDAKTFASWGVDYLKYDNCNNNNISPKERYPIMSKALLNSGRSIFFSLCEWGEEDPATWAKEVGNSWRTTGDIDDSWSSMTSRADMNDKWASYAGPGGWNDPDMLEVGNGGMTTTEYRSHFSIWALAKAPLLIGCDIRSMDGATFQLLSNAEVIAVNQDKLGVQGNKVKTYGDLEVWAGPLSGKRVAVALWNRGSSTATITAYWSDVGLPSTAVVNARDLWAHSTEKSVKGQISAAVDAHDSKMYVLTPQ
Sequence of Cytochrome P450 3A4 (Homo sapiens) (P08684 whole entry, looked up): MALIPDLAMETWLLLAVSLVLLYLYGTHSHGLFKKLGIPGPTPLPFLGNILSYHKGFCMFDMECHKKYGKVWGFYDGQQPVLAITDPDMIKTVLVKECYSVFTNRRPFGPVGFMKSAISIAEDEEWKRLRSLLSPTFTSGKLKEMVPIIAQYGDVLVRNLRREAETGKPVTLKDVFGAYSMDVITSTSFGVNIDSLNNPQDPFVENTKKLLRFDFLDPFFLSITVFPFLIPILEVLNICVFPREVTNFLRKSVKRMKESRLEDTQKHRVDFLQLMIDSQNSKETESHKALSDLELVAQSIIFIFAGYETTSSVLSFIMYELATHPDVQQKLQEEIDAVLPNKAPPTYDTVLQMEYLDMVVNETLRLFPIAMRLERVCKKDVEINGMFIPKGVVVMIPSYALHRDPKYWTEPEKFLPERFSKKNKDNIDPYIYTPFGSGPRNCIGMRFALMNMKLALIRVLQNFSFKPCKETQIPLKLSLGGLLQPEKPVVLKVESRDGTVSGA
Sequence of Nuclear receptor subfamily 1 group I member 3 (Homo sapiens) (Q14994 whole entry, looked up): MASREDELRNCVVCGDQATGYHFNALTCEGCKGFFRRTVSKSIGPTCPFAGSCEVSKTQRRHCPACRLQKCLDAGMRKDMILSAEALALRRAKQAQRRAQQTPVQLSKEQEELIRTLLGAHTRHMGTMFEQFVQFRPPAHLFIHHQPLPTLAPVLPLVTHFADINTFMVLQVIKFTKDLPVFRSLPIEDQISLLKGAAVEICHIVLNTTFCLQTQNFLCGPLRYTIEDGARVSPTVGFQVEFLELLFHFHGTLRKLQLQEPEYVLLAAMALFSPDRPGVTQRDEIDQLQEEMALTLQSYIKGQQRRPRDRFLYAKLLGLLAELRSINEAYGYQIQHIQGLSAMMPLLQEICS
Sequence of Bile acid receptor (Homo sapiens) (Q96RI1 whole entry, looked up): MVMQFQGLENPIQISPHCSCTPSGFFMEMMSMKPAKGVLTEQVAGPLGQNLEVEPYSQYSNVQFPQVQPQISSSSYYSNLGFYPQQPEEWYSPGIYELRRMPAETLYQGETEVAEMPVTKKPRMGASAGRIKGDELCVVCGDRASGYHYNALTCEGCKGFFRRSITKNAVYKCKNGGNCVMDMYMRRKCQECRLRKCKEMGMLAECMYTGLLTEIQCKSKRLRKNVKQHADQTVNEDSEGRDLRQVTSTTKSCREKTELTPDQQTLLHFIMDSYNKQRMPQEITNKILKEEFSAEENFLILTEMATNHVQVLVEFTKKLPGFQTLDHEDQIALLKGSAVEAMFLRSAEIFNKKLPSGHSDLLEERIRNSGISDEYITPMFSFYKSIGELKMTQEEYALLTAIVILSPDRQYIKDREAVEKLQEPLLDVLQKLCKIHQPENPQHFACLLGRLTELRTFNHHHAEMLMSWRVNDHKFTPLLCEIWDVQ

As to `COc1cc2c(cc1Cc1cccc(Cl)c1F)c(=O)c(C(=O)O)cn2[C@H](CO)C(C)C`, the Potency entry in experiment [1], in experiment [2], in [3], in experiment [4] and in [5] was “inactive” in each case. Moreover, the compound was called inactive in [6] and in experiment [8]. Further, the Potency in experiment [7] is 12.6 µM (active); in experiment [9] it was 0.0607 µM (active). Moreover, the activity change, negative = inhibition in [10] was -96.1% and -86.8%.

As for `CC(CC=O)CCCC(C)(C)O` (stereo not given), the Potency entry in experiment [1], in experiment [2], in experiment [3], in experiment [4], in experiment [5] and in experiment [7] was “inactive” each time. Besides, in experiment [11], the Potency entry was “inactive”. The outcome in experiment [6] and in experiment [8] was inactive.

For `C[Se]CC[C@H](N)C(=O)O`, the Potency result in experiment [1], in experiment [2], in [3], in experiment [4], in experiment [5] and in experiment [7] was “inactive” throughout. Moreover, the outcome in experiment [6] is “inactive [at 26.4 µM]”. Besides, the result in experiment [8] was inactive.

For `CC(C)[N+]1(C)[C@@H]2CC[C@H]1CC(OC(=O)C(CO)c1ccccc1)C2` (stereo not given in full), the Potency result in [1], in [2], in experiment [3], in [4], in [5] and in [7] was “inactive” each time. For the same compound, the Potency entry in experiment [11] was “inactive”. In addition, the outcome in [6] and in experiment [8] was inactive. In experiment [10], the activity change, negative = inhibition amounted to 2.78%.

Regarding `C[N+](C)(C)CCO`, the Potency result in experiment [12], in [15], in experiment [1], in [2], in [3] and in [4] was “inactive” each time. The Potency result in experiment [5], in experiment [7], in experiment [11] and in experiment [16] was “inactive” each time. The compound was called inactive in experiment [13], in experiment [14] and in experiment [17]. In addition, the outcome in experiment [6] and in experiment [8] was “inactive [at 114 µM]” throughout. Besides, in experiment [10], the activity change, negative = inhibition is -23.8% [at 114 µM].

With `N[C@@H](Cc1ccc(O)c(O)c1)C(=O)O`, the compound was classed as inactive in experiment [13], in [14] and in experiment [18]. Also, the activation in [19] is 1.53% (inactive). Further, the Potency entry in experiment [1], in experiment [2], in experiment [3], in [4] and in experiment [11] was “inactive” each time. Besides, the outcome in experiment [5] is “inactive [at 0.573 µM]”; in experiment [6], “inactive [at 0.573 µM]”; in [8] it was “inactive [at 0.573 µM]”; in experiment [10], “inactive [at 0.702 µM]”. Also, the activity change, negative = inhibition is 3.84% [at 0.573 µM] (inactive) in [7] and -25.4% in experiment [10]. Also, the Potency in [9] was 3.83 µM (active).

For the compound `O=c1c(O)c(-c2ccc(O)c(O)c2)oc2cc(O)ccc12`, the Potency result in [1], in experiment [2], in experiment [3], in [4] and in experiment [11] was “inactive” in each case. Moreover, the compound was called inactive in [20].

With `NCC1CCC(C(=O)O)CC1` (stereo not given), the Potency result in [1], in experiment [2], in experiment [3], in experiment [4], in experiment [11] and in [10] was “inactive” in each case. Also, the outcome in [5], in [6] and in experiment [8] was “inactive [at 11.4 µM]” each time. In addition, the activity change, negative = inhibition in experiment [7] was 2.4% [at 11.4 µM] (inactive).
